Assay [1] is described as follows: NCI Yeast Anticancer Drug Screen. Data for the rad50 strain (AID 155).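 Note: 0% = growth of vehicle-only cultures of the same strain.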 Conditions: S. cerevisiae rad50 strain growth inhibition, hits give high values. The gist of the method:
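Cells are treated with compound, grown, and their growth is then scored against vehicle-only cultures of the same repair-deficient yeast strain.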

Assay [2] is described as follows: NCI Yeast Anticancer Drug Screen. Data for the mec2-1 strain (AID 157). Conditions: S. cerevisiae mec2-1 strain, hits give high values. An outline of the steps:
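Vehicle-treated cultures served as reference for growth inhibition of compound-exposed mec2-1 yeast.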

Assay [3] in a line: NCI Yeast Anticancer Drug Screen. Data for the sgs1 mgt1 strain (AID 161).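 Note: 0% = growth of cultures given vehicle only.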 The following applies: S. cerevisiae sgs1 mgt1 strain, hits give high values. An outline of the steps: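 Test agents were incubated with a DNA-repair-mutant yeast strain. Growth was then read and compared against vehicle-treated controls.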
Assay [4] in a line: NCI Yeast Anticancer Drug Screen. Data for the cln2 rad14 strain (AID 165).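 Note: 0% = growth equal to vehicle treated cultures.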 The following applies: S. cerevisiae cln2 rad14 strain, hits give high values. An outline of the steps:
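Each compound was tested on cln2 rad14 yeast. Inhibition of growth was calculated against vehicle-exposed controls.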

A short description of assay [5]: NCI Yeast Anticancer Drug Screen. Data for the bub3 strain (AID 167). Conditions: S. cerevisiae bub3 mutant strain, hits give high values. An outline of the steps:
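Part of a panel of yeast mutants defective in DNA damage repair or cell cycle regulation. Each strain is grown with compound, and inhibition is calculated relative to solvent-treated cultures.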

The nature of assay [6]: NCI Yeast Anticancer Drug Screen. Data for the mlh1 rad18 strain (AID 175). The following applies: S. cerevisiae mlh1 rad18 strain growth inhibition, hits give high values. An outline of the steps:
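Vehicle-treated cultures served as the reference for growth inhibition in a yeast strain carrying DNA damage repair alterations exposed to each compound.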

[7] abbreviates: at 5.0 µM (retest, dose inferred, filed as 0.5).
The mark [8] stands for this setting: at 50.0 µM (retest, dose inferred, filed as 5.0).

About 79,000 compounds went through this panel and 15% of them were active in at least one assay; those are over-represented in the sample as a whole. Unmarked numbers belong to inactive results. The source made the active and inactive calls. Cut-off read from the data, not from the text of the source: active = growth inhibition above about 70%; inactive = the rest.

For the compound `C=C(CN1CCCC1)C(=O)c1ccc(OC)cc1`, the growth inhibition in assay [1] (setting [7]) was -6%; in assay [1] (setting [8]), 22%; in assay [1] (at 50.0 µM), 3.25%; in assay [2] (setting [7]), 7%; in assay [2] (setting [8]), 65%; in assay [2] (at 50.0 µM), 73% (active). Besides, the growth inhibition in assay [3] (setting [7]) was -8%; in assay [3] (setting [8]), 55%; in assay [3] (at 50.0 µM), 44.4%; in assay [4] (setting [7]), 31%; in assay [4] (setting [8]) it was 81% (active); in assay [4] (at 50.0 µM) it was -20.4%. For the same compound, the growth inhibition in assay [5] (setting [7]) was -6%; in assay [5] (setting [8]) it was 54%; in assay [5] (at 50.0 µM), -12%; in assay [6] (setting [7]), 4%; in assay [6] (setting [8]) it was 71% (active); in assay [6] (at 50.0 µM), 46.6%.

As for `COc1cc(F)ccn1`, the growth inhibition in assay [1] (setting [7]) is 2%; in assay [1] (setting [8]), 0%; in assay [1] (at 50.0 µM) it was -4.75%; in assay [2] (setting [7]), 5%; in assay [2] (setting [8]), 4%; in assay [2] (at 50.0 µM) it was -11.4%. Moreover, the growth inhibition in assay [3] (setting [7]) is 2%; in assay [3] (setting [8]), 2%; in assay [3] (at 50.0 µM), -12.5%; in assay [4] (setting [7]), 1%; in assay [4] (setting [8]), 4%; in assay [4] (at 50.0 µM) it was 12.8%. The growth inhibition was -2% in assay [5] (setting [7]); -4% in assay [5] (setting [8]); 46% in assay [5] (at 50.0 µM); -4% in assay [6] (setting [7]); -3% in assay [6] (setting [8]); -18.2% in assay [6] (at 50.0 µM).

Consider `CC(=O)Oc1ccc(/C=C2\N=C(c3ccccc3)OC2=O)c(OC(C)=O)c1`, for which the growth inhibition was 4% in assay [1] (setting [7]); 75% (active) in assay [1] (setting [8]); 15.3% in assay [1] (at 50.0 µM); 1% in assay [2] (setting [7]); 55% in assay [2] (setting [8]); 4.25% in assay [2] (at 50.0 µM). Moreover, the growth inhibition in assay [3] (setting [7]) was -4%; in assay [3] (setting [8]), 36%; in assay [3] (at 50.0 µM), 10.8%; in assay [4] (setting [7]), 2%; in assay [4] (setting [8]), 37%; in assay [4] (at 50.0 µM), 25.8%. For the same compound, the growth inhibition is -2% in assay [5] (setting [7]); 79% (active) in assay [5] (setting [8]); 9.55% in assay [5] (at 50.0 µM); 0% in assay [6] (setting [7]); 77% (active) in assay [6] (setting [8]); 1.05% in assay [6] (at 50.0 µM).

For `CCCCCCCCNS(=O)(=O)c1ccc(N)cc1`, the growth inhibition in assay [1] (setting [7]) was 4%; in assay [1] (setting [8]), 9%; in assay [1] (at 50.0 µM) it was 80.8% (active); in assay [2] (setting [7]), 0%; in assay [2] (setting [8]), 2%; in assay [2] (at 50.0 µM) it was 25.2%. Moreover, the growth inhibition in assay [3] (setting [7]) is 7%; in assay [3] (setting [8]) it was 2%; in assay [3] (at 50.0 µM), 70.5% (active); in assay [4] (setting [7]), 2%; in assay [4] (setting [8]), 0%; in assay [4] (at 50.0 µM) it was 16.8%. Besides, the growth inhibition in assay [5] (setting [7]) is 1%; in assay [5] (setting [8]) it was 0%; in assay [5] (at 50.0 µM) it was 61.2%; in assay [6] (setting [7]) it was 6%; in assay [6] (setting [8]), 2%; in assay [6] (at 50.0 µM), 79.2% (active).

Take `COc1cccc2c1C(=O)c1c(O)c3c(c(O)c1C2=O)CC(O)(C(=O)CO)CC3OC1CC(N)C(I)C(C)O1` (configuration not stated): the growth inhibition in assay [1] (setting [7]) is 98% (active); in assay [1] (setting [8]), 98% (active); in assay [1] (at 50.0 µM) it was 89.5% (active); in assay [2] (setting [7]), 98% (active); in assay [2] (setting [8]) it was 99% (active); in assay [2] (at 50.0 µM), 88.8% (active). The growth inhibition in assay [3] (setting [7]) is 98% (active); in assay [3] (setting [8]), 98% (active); in assay [3] (at 50.0 µM), 85.8% (active); in assay [4] (setting [7]) it was 95% (active); in assay [4] (setting [8]), 98% (active); in assay [4] (at 50.0 µM), 87.4% (active). The growth inhibition was 98% (active) in assay [5] (setting [7]); 98% (active) in assay [5] (setting [8]); 83.8% (active) in assay [5] (at 50.0 µM); 96% (active) in assay [6] (setting [7]); 97% (active) in assay [6] (setting [8]); 91% (active) in assay [6] (at 50.0 µM).

On to `COC(=O)c1ccc(-c2ccccc2)cc1`, for which the growth inhibition was -1% in assay [1] (setting [7]); 83% (active) in assay [1] (setting [8]); 82.3% (active) in assay [1] (at 50.0 µM); 1% in assay [2] (setting [7]); 94% (active) in assay [2] (setting [8]); 99.2% (active) in assay [2] (at 50.0 µM). Moreover, the growth inhibition in assay [3] (setting [7]) is 3%; in assay [3] (setting [8]), 82% (active); in assay [3] (at 50.0 µM), 98% (active); in assay [4] (setting [7]) it was -2%; in assay [4] (setting [8]) it was 55%; in assay [4] (at 50.0 µM), 44.2%. The growth inhibition is 10% in assay [5] (setting [7]); 92% (active) in assay [5] (setting [8]); 96% (active) in assay [5] (at 50.0 µM); 2% in assay [6] (setting [7]); 86% (active) in assay [6] (setting [8]); 96.8% (active) in assay [6] (at 50.0 µM).

As for `COc1ccc(/C=C/Cc2cc3c(cc2O)OCO3)cc1`, the growth inhibition in assay [1] (setting [7]) was -15%; in assay [1] (setting [8]), 13%; in assay [1] (at 50.0 µM), -4.05%; in assay [2] (setting [7]), -2%; in assay [2] (setting [8]), -10%; in assay [2] (at 50.0 µM), -9.7%. Also, the growth inhibition was 12% in assay [3] (setting [7]); 5% in assay [3] (setting [8]); 13.1% in assay [3] (at 50.0 µM); 3% in assay [4] (setting [7]); -2% in assay [4] (setting [8]); 25.8% in assay [4] (at 50.0 µM). The growth inhibition was -2% in assay [5] (setting [7]); 14% in assay [5] (setting [8]); 17.2% in assay [5] (at 50.0 µM); -6% in assay [6] (setting [7]); 1% in assay [6] (setting [8]); 0.85% in assay [6] (at 50.0 µM).

For the compound `Cc1cc(OC(=O)CCl)ccc1C(C)(C)C`, the growth inhibition is 1% in assay [1] (setting [7]); 12% in assay [1] (setting [8]); 56.4% in assay [1] (at 50.0 µM); 2% in assay [2] (setting [7]); 13% in assay [2] (setting [8]); 40.5% in assay [2] (at 50.0 µM). The growth inhibition in assay [3] (setting [7]) is 0%; in assay [3] (setting [8]) it was 1%; in assay [3] (at 50.0 µM), 56.4%; in assay [4] (setting [7]) it was 5%; in assay [4] (setting [8]), 5%; in assay [4] (at 50.0 µM), 5.5%. Moreover, the growth inhibition is 0% in assay [5] (setting [7]); 5% in assay [5] (setting [8]); 30.5% in assay [5] (at 50.0 µM); 2% in assay [6] (setting [7]); 18% in assay [6] (setting [8]); 84.6% (active) in assay [6] (at 50.0 µM).

As to `CCN(CC)CCOC(=O)c1ccc(N=Nc2ccc(O)c3ccccc23)cc1`, the growth inhibition was 0% in assay [1] (setting [7]); 99% (active) in assay [1] (setting [8]); 98.8% (active) in assay [1] (at 50.0 µM); 4% in assay [2] (setting [7]); 100% (active) in assay [2] (setting [8]); 99.1% (active) in assay [2] (at 50.0 µM). Moreover, the growth inhibition in assay [3] (setting [7]) was 6%; in assay [3] (setting [8]) it was 99% (active); in assay [3] (at 50.0 µM), 99% (active); in assay [4] (setting [7]), 6%; in assay [4] (setting [8]), 99% (active); in assay [4] (at 50.0 µM), 86.8% (active). For the same compound, the growth inhibition was -2% in assay [5] (setting [7]); 99% (active) in assay [5] (setting [8]); 41.1% in assay [5] (at 50.0 µM); -7% in assay [6] (setting [7]); 99% (active) in assay [6] (setting [8]); 99% (active) in assay [6] (at 50.0 µM).

For the origin of these results see PubChem BioAssay (NCI).
